Results reported in the supplement of paper PMC12067926.

Experiments:
Test in all cases: relative growth (AUC of 72 h growth curve relative to DMSO control, dAUC) (ratio); higher = more growth (less inhibition), active = hit call of the paper
Conditions in all cases: 20 µM;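 active = growth AUC significantly below the DMSO wells by Dunnett test; inactive = the rest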
[1] = system: Aeromonas 1 (Aeromonas sp. AE235)
How it was run: (§1)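 Cultures grown to carrying capacity in Luria–Bertani medium, drawn from Icelandic stream sediment and Silwood Park soil isolates and whole sediment communities, were diluted 1:100 into 96-well plates with each chemical at 20 µM (1% DMSO) and read at A600 hourly for 72 h. The spline-integrated area under the growth curve, divided by the mean of the DMSO controls, is reported as relative growth (dAUC). Values are means of three biological replicates.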

[2] = system: Aeromonas 2 (Aeromonas sobria)
How it was run: as §1

[3] = system: Aeromonas 3 (Aeromonas popoffii)
How it was run: as §1

[4] = system: Argrobacterium 1 (Agrobacterium sp.)
How it was run: as §1

[5] = system: Arthrobacter 1 (Arthrobacter humicola)
How it was run: as §1

[6] = system: Arthrobacter 2 (Arthrobacter humicola)
How it was run: as §1

[7] = system: Arthrobacter 3 (Arthrobacter sp.)
How it was run: as §1

Community 10 = system: Community 10
How it was run: as §1

Community 4 = system: Community 4
How it was run: as §1

Community 6 = system: Community 6
How it was run: as §1

Community 7 = system: Community 7
How it was run: as §1

Community 8 = system: Community 8
How it was run: as §1

Community 9 = system: Community 9
How it was run: as §1

[8] = system: Flavobacterium 1 (Flavobacterium glaciei)
How it was run: as §1

[9] = system: Flavobacterium 2 (Flavobacterium succinicans)
How it was run: as §1

[10] = system: Hymenobacter 1 (Hymenobacter glaciei)
How it was run: as §1

[11] = system: Microbacterium 1 (Microbacterium arborescens)
How it was run: as §1

[12] = system: Neobacillus 1 (Neobacillus soli)
How it was run: as §1

[13] = system: Oryzobacter 1 (Oryzobacter terrae)
How it was run: as §1

[14] = system: Paenibacillus 1 (Paenibacillus castaneae)
How it was run: as §1

Measured: relative growth

CNC(=O)ON=C(C)SC
inactive: [1] 0.953 | [2] 0.974 | [3] 1.01 | [4] 0.974 | [5] 0.962 | [6] 1.01 | [7] 0.971 | Community 10 1.14 | Community 4 1.09 | Community 6 1.05 | Community 7 0.999 | Community 8 0.942 | Community 9 1.04 | [8] 1.03 | [9] 1.03 | [10] 1.07 | [11] 0.999 | [12] 1.01 | [13] 0.947 | [14] 1.07

CCCCC(C#N)(Cn1cncn1)c1ccc(Cl)cc1 (stereo not given)
inactive: [1] 0.946 | [2] 0.901 | [3] 0.979 | [4] 1.07 | [5] 0.975 | [6] 0.849 | [7] 0.841 | Community 10 0.956 | Community 4 0.921 | Community 6 0.931 | Community 7 0.991 | Community 8 0.904 | Community 9 0.937 | [8] 0.856 | [9] 0.885 | [10] 0.912 | [11] 0.925 | [12] 0.942 | [13] 1.12 | [14] 0.97

CC1(C)C(C=C(Cl)Cl)C1C(=O)OCc1cccc(Oc2ccccc2)c1 (stereo not given)
inactive: [1] 1.03 | [2] 0.961 | [3] 0.99 | [4] 1.04 | [5] 1.12 | [6] 0.851 | [7] 0.987 | Community 10 0.824 | Community 4 0.922 | Community 6 0.94 | Community 7 1.08 | Community 8 0.975 | Community 9 0.932 | [8] 0.977 | [9] 0.958 | [10] 0.989 | [11] 0.987 | [12] 1.05 | [13] 1.14 | [14] 0.894

CN1COCN(Cc2cnc(Cl)s2)/C1=N\[N+](=O)[O-]
inactive: [1] 0.991 | [2] 0.983 | [3] 0.984 | [4] 1.04 | [5] 1.04 | [6] 1.02 | [7] 1.13 | Community 10 0.777 | Community 4 1.04 | Community 6 0.963 | Community 7 0.896 | Community 8 1.02 | Community 9 1.06 | [8] 1.02 | [9] 0.975 | [10] 0.998 | [11] 0.974 | [12] 1.01 | [13] 0.955 | [14] 0.945

O=C(Nc1ccc(F)cc1F)c1cccnc1Oc1cccc(C(F)(F)F)c1
inactive: [1] 1.03 | [2] 0.98 | [3] 1.01 | [4] 1.02 | [5] 1.06 | [6] 1 | [7] 1.07 | Community 10 0.942 | Community 4 1.08 | Community 6 0.987 | Community 7 1.04 | Community 8 0.97 | Community 9 1.11 | [8] 1.09 | [9] 1.03 | [10] 1.05 | [11] 0.997 | [12] 1.06 | [13] 1.03 | [14] 0.937

O=C1C2(Cl)C3(Cl)C4(Cl)C(Cl)(Cl)C5(Cl)C3(Cl)C1(Cl)C5(Cl)C24Cl (stereo not given)
inactive: [1] 0.934 | [3] 0.99 | [4] 1.03 | Community 10 0.82 | Community 4 0.858 | Community 6 0.811 | Community 7 1.14 | Community 8 1.02 | Community 9 0.875 | [9] 0.847 | [11] 1.01 | [12] 0.911
active: [2] 0.817 | [5] 0.00606 | [6] 0.00565 | [7] 0.0264 | [8] 0.126 | [10] 0.00946 | [13] 0.00589 | [14] 0.678

O=C(O)c1nc(Cl)ccc1Cl
inactive: [1] 0.95 | [2] 0.943 | [3] 0.997 | [4] 0.946 | [5] 1.03 | [6] 0.895 | [7] 0.963 | Community 10 0.892 | Community 4 0.903 | Community 6 0.972 | Community 7 1.17 | Community 8 0.994 | Community 9 0.937 | [8] 1.04 | [9] 0.962 | [10] 0.835 | [11] 0.977 | [12] 0.968 | [13] 0.889 | [14] 0.973

C#CCN1C(=O)COc2cc(F)c(N3C(=O)C4=C(CCCC4)C3=O)cc21
inactive: [1] 0.987 | [2] 0.969 | [3] 0.982 | [4] 0.996 | [5] 1.03 | [6] 0.974 | [7] 0.979 | Community 10 0.871 | Community 4 0.951 | Community 6 0.959 | Community 7 1.07 | Community 8 1.01 | Community 9 0.923 | [8] 0.957 | [9] 0.977 | [10] 1.06 | [11] 1.04 | [12] 1.01 | [13] 1.04 | [14] 0.935

COc1cc(C)c(C(=O)c2c(OC)ccc(Br)c2C)c(OC)c1OC
inactive: [1] 1.07 | [2] 1.03 | [3] 1.1 | [4] 1.04 | [5] 1.15 | [6] 0.768 | [7] 0.949 | Community 10 0.986 | Community 4 1.1 | Community 6 1.05 | Community 7 0.987 | Community 8 1.08 | Community 9 1.12 | [8] 0.992 | [9] 1.02 | [10] 1.16 | [11] 1.03 | [12] 1.06 | [13] 1.07 | [14] 0.965

Oc1ccc(Cl)cc1Cc1cc(Cl)ccc1O
active: [1] 0.522 | [2] 0.00195 | [3] 0.275 | [5] 0.00578 | [6] 0.00499 | [7] 0.011 | Community 6 0.496 | Community 8 0.654 | Community 9 0.327 | [8] 0.0108 | [9] 0.00242 | [10] 0.0173 | [12] 0.731 | [13] 0.00429 | [14] 0.00339
inactive: [4] 0.959 | Community 10 0.642 | Community 4 0.664 | Community 7 0.862 | [11] 0.869

COC(=O)Nc1nc2ccccc2[nH]1
inactive: [1] 1.01 | [2] 0.956 | [3] 0.973 | [4] 0.992 | [5] 1.04 | [6] 1.05 | [7] 1.12 | Community 10 0.869 | Community 4 1.02 | Community 6 0.998 | Community 7 0.965 | Community 8 0.959 | Community 9 1.04 | [8] 1.13 | [9] 1 | [10] 1.01 | [11] 0.974 | [12] 1.13 | [13] 1.07 | [14] 0.946

CC1=NNC(=O)N(/N=C/c2cccnc2)C1
inactive: [1] 1.04 | [2] 1.04 | [3] 1.04 | [4] 0.954 | [5] 1.13 | [6] 1.13 | [7] 1.05 | Community 10 0.983 | Community 4 1.1 | Community 6 1.14 | Community 7 0.897 | Community 8 0.918 | Community 9 1.2 | [8] 1.04 | [9] 1.05 | [10] 1.12 | [11] 1 | [12] 1.16 | [13] 1.01 | [14] 1.06

COP(=S)(OC)Oc1nc(Cl)c(Cl)cc1Cl
active: [6] 0.312 | [7] 0.646 | [8] 0.348
inactive: [1] 1.04 | [2] 1.02 | [3] 1.01 | [4] 1.05 | [5] 0.769 | Community 10 0.856 | Community 4 0.867 | Community 6 0.987 | Community 7 1.04 | Community 8 1.06 | Community 9 1.03 | [9] 0.97 | [10] 0.99 | [11] 1.04 | [12] 1.01 | [13] 1.05 | [14] 0.874

CCC(C)(C)C(=O)OC1=C(c2ccc(Cl)cc2Cl)C(=O)OC12CCCCC2
inactive: [1] 0.99 | [2] 0.957 | [3] 1 | [4] 1.01 | [5] 0.721 | [6] 0.892 | [7] 0.892 | Community 10 0.839 | Community 4 1.03 | Community 6 1.08 | Community 7 1.13 | Community 8 0.972 | Community 9 1.05 | [8] 0.794 | [9] 1.02 | [10] 1.01 | [11] 0.978 | [12] 1 | [13] 1.03 | [14] 0.964

CCC(CC)Nc1c([N+](=O)[O-])cc(C)c(C)c1[N+](=O)[O-]
inactive: [1] 0.951 | [2] 0.973 | [3] 0.997 | [4] 0.993 | [5] 0.901 | [6] 0.884 | [7] 1.02 | Community 10 0.687 | Community 4 0.88 | Community 6 0.917 | Community 7 1.03 | Community 8 1.02 | Community 9 0.884 | [8] 1.03 | [9] 0.957 | [10] 0.926 | [11] 1.04 | [12] 0.918 | [13] 1.1 | [14] 0.933

CCOP(=S)(OCC)Oc1cc(C)nc(C(C)C)n1
inactive: [1] 0.987 | [2] 0.964 | [3] 0.98 | [4] 1.16 | [5] 0.981 | [6] 0.834 | [7] 0.888 | Community 10 0.743 | Community 4 0.904 | Community 6 0.958 | Community 7 1.1 | Community 8 0.976 | Community 9 0.912 | [8] 0.913 | [9] 0.909 | [10] 0.975 | [11] 0.969 | [12] 0.943 | [13] 1.09 | [14] 0.922
